Laboratory results taken from PubChem BioAssay AID1209 (Sanford-Burnham Center for Chemical Genomics, 2008).
The whole screen tested about 190,000 compounds, of which about 810 (0.43%) were called active. For the sample, actives were picked, then their nearest neighbours and some compounds at random. A number with no mark means an inactive call. No stated cut-off is given here; in the data, active means inhibition above about 50%; inactive means the rest.

These compounds were tested against Mannose-6-phosphate isomerase (Homo sapiens) (UniProt P34949) (assay: MPI enzyme activity inhibition – biochemical, fluorescence intensity, coupled assay, primary screen (AID 1209;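 further: plate controls were DMSO vehicle for no effect and wells lacking substrate for full effect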)). Conditions: purified PMI enzyme, at 20 µM, stronger effect = higher value.
Mannose-6-phosphate isomerase (Homo sapiens), sequence (P34949 whole entry, looked up): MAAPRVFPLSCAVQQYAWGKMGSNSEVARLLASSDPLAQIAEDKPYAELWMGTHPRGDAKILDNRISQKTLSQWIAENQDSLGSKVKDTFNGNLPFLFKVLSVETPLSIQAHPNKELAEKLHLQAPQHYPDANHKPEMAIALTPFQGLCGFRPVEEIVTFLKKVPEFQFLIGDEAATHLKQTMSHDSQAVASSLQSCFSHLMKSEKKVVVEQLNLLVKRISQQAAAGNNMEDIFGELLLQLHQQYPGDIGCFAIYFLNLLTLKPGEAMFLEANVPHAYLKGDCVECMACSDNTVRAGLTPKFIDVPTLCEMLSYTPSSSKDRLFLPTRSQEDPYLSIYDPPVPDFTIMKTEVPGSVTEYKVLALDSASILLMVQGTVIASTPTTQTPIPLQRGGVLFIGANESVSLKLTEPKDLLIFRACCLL

SMILES | inhibition
CCOc1ccc(N2C(=O)CCC2=O)cc1 | 6.4%
CCc1ccc(C(=O)COC(=O)C(Cc2ccccc2)NC(=O)c2ccc(Cl)cc2)cc1 (stereo unspecified) | 11.2%
C=CCn1c(C)nc2ccccc2c1=O | 10%
O=C(NC1CC1)C1CCN(c2ncnc3c2sc2cccc(F)c23)CC1 | 7.9%
CC1CCC(NC(=O)Cn2ncc3ccccc32)CC1 (stereo unspecified) | 8.4%
COc1ccc2nc(/N=C\N(C)C)sc2c1 | 7%
Cc1cc(C)nc(NC(=O)c2csnn2)c1 | -0.9%
CSC1=C(C#N)C(c2ccc3c(c2)OCO3)C2=C(CCCC2=O)N1 (stereo unspecified) | -3%
CCOc1ccc(NC(=O)NCC2CCN(c3ccc(OC)cc3)C2)cc1 (stereo unspecified) | 23.3%
C=CCOc1ccc(CNc2ccc3[nH]c(=O)[nH]c3c2)cc1OC | 81.1% (active)
Cc1nn(-c2ccccn2)c2c1C(=O)C(Br)CC2 (stereo unspecified) | 72% (active)
COc1ccc(C(=O)N/N=C(/C)c2cccc(NC(=O)C(F)(F)F)c2)cc1 | 0.4%
O=C(O)CN1C(=O)/C(=C/c2ccc(SCc3ccccc3)o2)SC1=S | 85.2% (active)
Cc1cc(C(=O)N/N=C/c2ccc(O)c([N+](=O)[O-])c2)n[nH]1 | -7.3%
OC(CNCc1ccccc1Cl)C(F)(F)F (stereo unspecified) | 5.4%
CCNc1nc2[nH]c(=O)c3c(c2s1)OC(N)=C(C#N)C3c1ccc(C)cc1 (stereo unspecified) | 54.6% (active)
c1ccc(CC2CCN(Cc3nc(-c4ccccc4)no3)CC2)cc1 | 16.3%
O=C(NCCN1C(=O)S/C(=C\c2ccccc2)C1=O)C1CCN(S(=O)(=O)c2cccs2)CC1 | 8.1%
CC(NC(=O)Nc1ccc2c(c1)OCO2)C1CCCO1 (stereo unspecified) | 0.5%
COc1ccc2c(c1)-c1nc(N)sc1CC2 | 73.3% (active)
Cc1ccc(C(=O)CSc2nc3cc(S(=O)(=O)N4CCOCC4)ccc3o2)cc1 | 25.2%

SMILES | inhibition
O=C1/C(=C/c2cccc([N+](=O)[O-])c2)CCc2ccccc21 | 14.1%
CC1=C(C)/C(=N\OS(=O)(=O)c2ccc(C)cc2)C=CC1=O | 75.6% (active)
CCO/C=N/c1c(C#N)c2c(c(=S)n1C)COC(C)(C)C2 | 5.8%
CCn1c(NCc2ccccn2)nc2c1c(=O)n(C)c(=O)n2C | -0.4%
CCCSc1nnc2nc(C)cc(C)n12 | -2.6%
O=S(=O)(Nc1ccc(Cl)cc1)c1ccc(N2CCOCC2)c(NC(=S)NCCN2CCOCC2)c1 | 12.4%
O=C(Nc1cccn(Cc2cccc(F)c2)c1=O)NC1CCCCC1 | 14.9%
C=CCn1c(N)c(C(=O)NCC2CCCO2)sc1=S (stereo unspecified) | -2.2%
CCOC(=O)c1sc(NC(=O)CSc2nc(C)cc(C(F)(F)F)n2)c(C#N)c1C | 26.6%
COc1ccc(-c2[nH]c3ccccc3c2SCCNC(=O)c2ccccc2)cc1 | 7.4%
COc1ccc(C2CN=NC23CCCc2ccccc2C3=O)cc1 (stereo unspecified) | 3.1%
Nc1c(C(=O)N2CCCCC2)sc(=S)n1-c1ccccc1 | 57.7% (active)
O=Cc1ccc(O)c(O)c1 | 25.6%
Cc1cc(C)n(C(=O)c2ccncc2)n1 | 6.1%
O=C(CC(SCCO)c1ccc(F)cc1)c1ccco1 (stereo unspecified) | 4.8%
COc1cccc(NC(=O)C2CC(=O)N=C(N)S2)c1 (stereo unspecified) | 15.2%
Cn1c(SCC(=O)NCC2CCCO2)nnc1-c1ccc(S(=O)(=O)N2CCCC2)cc1 (stereo unspecified) | -1.5%
Cc1ccc(O)c(CP(=O)(c2ccccc2)c2ccccc2)c1 | -4.9%
Brc1cccc(-c2n[nH]c(-c3ccccc3)n2)c1 | 18.9%
Cc1ccccc1C(=O)Nc1sc(C)c(C)c1C(=O)c1ccccc1 | 13.9%
NC(=O)COC(=O)c1c2c(nc3ccccc13)CCCC2 | -8.6%

SMILES | inhibition
CCn1c(SCC(=O)NC2CCS(=O)(=O)C2)nnc1-c1ccccc1 (stereo unspecified) | -4.5%
O=C(NC1CCCCCCC1)c1ccc2c(c1)N(Cc1ccc(F)cc1)C(=O)CS2=O (stereo unspecified) | 0.6%
Fc1ccc(C2=Nn3c(Cc4ccccc4)nnc3SC2)cc1 | 11.2%
CC1CN(S(=O)(=O)c2cccs2)CC(C)O1 (stereo unspecified) | -2.4%
Cc1ccc(NC(=S)Nc2cccc3cnccc23)cc1C | -0.2%
Oc1ccc2ccccc2c1/C=N/Nc1nnc(-c2ncc[nH]2)c2ccccc12 | -2.3%
COCC(=O)Nc1nc2ccc(C)cc2s1 | 4.3%
Cc1ccc(C)n1-c1ncn[nH]1 | 5.2%
CCN(CC)S(=O)(=O)c1ccc(/C=C/C(=O)OCC(=O)Nc2ccc(S(N)(=O)=O)cc2)cc1 | 70.7% (active)
CC(=O)Nc1cccc(C(=O)O)n1 | 6.7%
CCCC(C(=O)O)N1C(=O)/C(=C2\C(=O)N(C)c3ccccc32)SC1=S (stereo unspecified) | 16.5%
CCOc1ccc(NC(=S)Nc2cc(-c3ccccc3)[nH]n2)cc1 | 35.1%
O=c1[nH]c2cc3c(cc2cc1CN(CCCO)C(=S)NCc1ccco1)OCO3 | 11.2%
CC1(C)C(=O)OC(c2cccn2-c2ccc([N+](=O)[O-])cc2)C2(CCCCC2)C1=O (stereo unspecified) | 6.1%
O=c1[nH]c2ccc(N=Cc3c(O)ccc4cc(Br)ccc34)cc2[nH]1 | 64.6% (active)
COC(=O)c1cccc(NC(N)=S)c1 | -7.9%
CN(C)c1cc(N/N=C\c2ccccc2)nc(N(C)C)n1 | 59.2% (active)
CCOC(=O)c1c(-c2ccncc2)csc1N | 23.6%
N#C/C(C(=O)N1CCCCC1)=C1/N=C(N)c2ccccc21 | -1.3%
